PI5P4Ka inh – blocks human PI5P4K alpha kinase activity. P48426. PI5P4Kalpha enzyme, ADP-Glo luminescence, 60 min; active compounds read low. max response, %. 330,000 compounds, 1.2% hits. AID 652105; active = max response of -50% or lower; inconclusive = between -30% and -50%; inactive = -30% or higher; note: value at the top dose of about 77 µM; % is set by controls: 0 for no effect and ±100 for the full control effect
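Quantitative HTS of the MLSMR library against PI5P4Kalpha with substrate. ATP added last at 5 microM final; room temperature, 60 minutes. Remaining ATP depleted, ADP converted and read as luminescence.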
Pol iota inh – inhibitors of human DNA polymerase iota; Potency, µM (highest dose often 115 µM), for the others: at the highest dose activity, negative = inhibition, most hits filed as inhibitors; Pol iota fluorescent replication assay, 10 min; 390,000 compounds, 1% hits; Q9UNA4; note: potency is the fitted concentration of half-maximal effect
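Pol iota at 10 nM preincubated 15 min with compounds at room temperature; reaction started with fluorescent substrate, 50 nM final. Fluorescence read kinetically at 0 and 10 min; buffer-only wells as negative control.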
Pol eta inh-1 – inhibitors of human DNA polymerase eta; Q9Y253; recombinant Pol eta, fluorescent DNA replication assay; Potency, µM (highest dose often 114 µM), without a hit: at the top dose activity change, negative = inhibition, actives largely listed as inhibitors; 390,000 compounds, 1.2% hits; AID 588591; note: potency is the fitted concentration of half-maximal effect; % is set by controls: 0 for no effect and ±100 for the full control effect
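Pol eta at 10 nM preincubated with compounds 15 min at room temperature; reaction started with fluorescent substrate (50 nM final) and read kinetically at 0 and 10 min.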
WRN helicase inh-1 – blocks human WRN helicase; AID 651768; Q14191; 360,000 compounds, 0.46% hits; WRN helicase unwinding, fluorescent forked duplex, kinetic; Potency, µM (top dose mostly 114 µM), for the others: at the highest dose activity change, negative = inhibition, usual class: inhibitors; note: potency is the fitted concentration of half-maximal effect; % is set by controls: 0 for no effect and ±100 for the full control effect; nearly all actives have a fitted effect of over 55% in size
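Kinetic fluorescence helicase assay: unwinding of a quenched forked DNA duplex (100 nM final) with 2 mM ATP final raises red fluorescence (525/598 nm). Compounds sat 15 min at room temperature with 20 nM WRN beforehand.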
POLB inh – DNA polymerase beta (human) inhibition. 340,000 compounds, 1.3% hits. Potency, µM (highest dose often 114 µM), for the others: at the top dose activity change, negative = inhibition, most hits filed as inhibitors. P06746. Pol beta primer extension/strand displacement, fluorescence kinetic; note: potency is the fitted concentration of half-maximal effect; % is set by controls: 0 for no effect and ±100 for the full control effect
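Homogeneous kinetic assay of primer extension and strand displacement by 10 nM Pol beta, preincubated 15 min at room temperature with compound before 50 nM substrate (final) was added. Read at 0 and 10 min; four-parameter Hill fit.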
Pol kappa inh-1 – DNA polymerase kappa (human) inhibition; Potency, µM (top dose mostly 107 µM), inactives show at the top dose activity, negative = inhibition, most hits filed as inhibitors; Q9UBT6; 400,000 compounds, 0.53% hits; AID 588579; purified Pol kappa, fluorescent DNA synthesis assay, 10 min; note: potency is the fitted concentration of half-maximal effect; % is set by controls: 0 for no effect and ±100 for the full control effect
Target sequence (Q9UBT6 whole entry, looked up): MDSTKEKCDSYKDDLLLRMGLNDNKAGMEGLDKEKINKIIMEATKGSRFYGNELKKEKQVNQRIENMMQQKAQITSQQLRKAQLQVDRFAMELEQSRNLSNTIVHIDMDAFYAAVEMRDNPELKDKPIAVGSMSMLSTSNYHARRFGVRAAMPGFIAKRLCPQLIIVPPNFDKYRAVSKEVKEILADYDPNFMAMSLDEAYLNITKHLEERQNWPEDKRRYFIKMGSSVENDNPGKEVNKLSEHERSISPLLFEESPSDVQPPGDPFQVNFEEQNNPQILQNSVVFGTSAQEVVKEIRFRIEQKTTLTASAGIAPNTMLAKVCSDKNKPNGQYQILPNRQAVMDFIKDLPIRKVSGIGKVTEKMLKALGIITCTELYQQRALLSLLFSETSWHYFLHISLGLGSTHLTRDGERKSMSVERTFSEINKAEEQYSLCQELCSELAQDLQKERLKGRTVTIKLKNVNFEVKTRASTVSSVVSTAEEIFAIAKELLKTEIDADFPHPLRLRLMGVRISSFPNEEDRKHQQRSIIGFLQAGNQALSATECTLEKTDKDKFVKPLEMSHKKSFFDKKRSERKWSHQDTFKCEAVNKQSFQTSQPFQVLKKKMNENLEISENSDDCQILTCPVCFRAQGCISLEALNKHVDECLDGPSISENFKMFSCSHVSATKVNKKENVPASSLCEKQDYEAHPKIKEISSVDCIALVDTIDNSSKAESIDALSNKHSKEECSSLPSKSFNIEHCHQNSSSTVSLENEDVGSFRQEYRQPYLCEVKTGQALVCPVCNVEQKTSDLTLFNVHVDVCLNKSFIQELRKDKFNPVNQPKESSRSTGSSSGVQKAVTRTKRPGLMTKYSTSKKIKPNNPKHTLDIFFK
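Kinetic fluorescence readout at 0 and 10 min followed reaction start with substrate at 50 nM final. Beforehand, enzyme (10 nM Pol kappa) stood 15 min with compound at room temperature; buffer-only wells were negative controls.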
Pol kappa inh-2 – confirmation of human DNA polymerase kappa inhibitors | shares compounds with Pol eta inh-1 | purified Pol-kappa, fluorescent strand-displacement substrate | Potency, µM, most hits filed as inhibitors | 920 compounds, 76% hits | AID 720501; note: potency is the fitted concentration of half-maximal effect
Pol eta inh-2 – confirmation of human DNA polymerase eta inhibitors; shares compounds with Pol eta inh-1; Pol eta primer extension, TAMRA/BHQ fluorescence, 10 min; Potency, µM, hits mostly inhibitors; 2,600 compounds, 64% hits; note: potency is the fitted concentration of half-maximal effect
WRN helicase inh-2 – WRN helicase inhibition, cherry-pick retest. shares compounds with WRN helicase inh-1. WRN helicase DNA unwinding, fluorescence kinetic. Potency, µM (top dose mostly 57.1 µM), inactives show at the highest dose activity, negative = inhibition, hits mostly inhibitors. 610 compounds, 63% hits. AID 720497; note: potency is the fitted concentration of half-maximal effect; nearly all actives have a fitted effect of over 65% in size
TO displacement – counter-screen for WRN helicase inhibitors: DNA binding; thiazole orange DNA binding displacement, fluorescence; shares compounds with WRN helicase inh-1; 610 compounds, 10% hits; Potency, µM (series often up to 57.1 µM), without a hit: at the highest dose activity change, negative = inhibition, actives largely listed as inhibitors;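 note: drop in dye fluorescence marks compound binding to DNA; potency is the fitted concentration of half-maximal effect; % is set by controls: 0 for no effect and ±100 for the full control effect; nearly all actives have a fitted effect of over 60% in size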
BLM helicase inh – BLM helicase inhibition, WRN selectivity check. AID 720503. Recombinant BLM helicase DNA unwinding, red fluorescence. Potency, µM (titrated, usually from 57.1 µM), inactives show top-dose activity change, negative = inhibition, actives largely listed as inhibitors. 610 compounds, 60% hits. shares compounds with WRN helicase inh-1; note: potency is the fitted concentration of half-maximal effect; nearly all actives have a fitted effect of over 60% in size
ADP-Glo counter – counter-screen for PI5P4K inhibitors: ADP-Glo detection interference, no enzyme; shares compounds with PI5P4Ka inh; ADP-Glo detection counter-screen, luciferase luminescence, no enzyme; Potency, µM (titrated, usually from 76.9 µM), for the others: top-dose activity change, negative = inhibition, actives largely listed as inhibitors; 1,100 tested, under 10 active; AID 743285
* = called active by the depositor; ? = inconclusive; · = no result given; [ ] = remark or other dose. Shown are actives, neighbours in structure and some others; about 2.8% of the full set was active somewhere. Unless noted, calls come from the whole dose curve; as a rule, active = well fitted curve in the direction sought with a large enough effect; inconclusive = small, poorly fitted or top-dose-only effect, or another doubt; inactive = no such curve, though single readings can be large; an effect the other way counts as inactive or inconclusive.

SMILES	PI5P4Ka inh	Pol iota inh	Pol eta inh-1	WRN helicase inh-1	POLB inh	Pol kappa inh-1	Pol eta inh-2	ADP-Glo counter	others
O=C(NCc1ccccc1)c1ccc2c(=O)[nH]c3c(C(=O)NCC4CCCO4)sc(=S)n3c2c1 (stereo unspecified)	-17.4	38.5%	?	?	?	-14.7%	?	·
CCOc1cccc(C(c2c(C)n(C)n(-c3ccccc3)c2=O)c2c(C)n(C)n(-c3ccccc3)c2=O)c1OC	-3.7	-1.1%	-20.1%	-0.5%	-2.8%	-10.6%	·	·
COc1ccc(C=O)cc1CSc1ccccn1	0.8	180.4%	-16.5%	-20.4%	-3.7%	-0.8%	·	·
CC(=O)c1ccc(NC(=O)c2noc3c2CCC3)cc1	-57.7*	25.1µM*	44.7µM*	-5.6%[11.6 µM]	15.8µM*	?	?	-3.5%
Cc1ccc(SCC(=O)OCC(=O)N(C)C2CCS(=O)(=O)C2)cc1C (stereo unspecified)	0.6	18.2%	-3.2%	-9.8%	·	-3.0%	·	·
COc1ccc(/C=C/C(=O)c2cc(Br)ccc2O)cc1OC	-3.8	0.6%	-3.9%	-5.3%	0.1%	-3.6%	·	·
COCCN(C(=O)COC(=O)Cc1coc2cc3c(cc12)CCC3)c1c(N)n(Cc2ccccc2)c(=O)[nH]c1=O	-50.4*	28.2µM*	20µM*	?	·	?	75.7*	-5.0%
Nn1c(-c2ccccc2)cc(-c2ccccc2)cc1=O	0.2	12.5%	-6.6%	-8.3%	·	-13.5%	·	·
CN(CC(=O)Nc1ccc(F)cc1)C(=O)c1cc(-c2ccco2)nc2ccccc12	-66.4*	15.8µM*	39.8µM*	?	·	?	?	3.7%
O=C(Nc1nc(-c2ccco2)c(-c2ccco2)s1)c1cnccn1	-67.2*	50.1µM*	?	-17.1%[11.6 µM]	·	?	75.7*	-9.6%
CC(=O)NC12CC3CC(C1)CC(C(=O)OCC(=O)Nc1ncc(Cl)c(C)c1Cl)(C3)C2	-52.0*	?	?	?	?	-35.0%	?	4.9%
Cc1ccc(S(=O)(=O)N2[C@@H](c3ccc(C(C)(C)C)cc3)C(C(=O)O)=CC[C@H]2c2ccc(C(C)C)cc2)cc1	-62.6*	?	39.8µM*	56.2µM*	·	?	53.6*	-9.5%	Pol kappa inh-2=75.2*
Cc1ccc(NC(=O)C2CCN(S(=O)(=O)c3ccc(C(C)(C)C)cc3)CC2)cc1S(=O)(=O)N1CCOCC1	-7.9	-3.8%	-13.8%	0.0%	·	-28.5%	·	·
O=c1c2ccccc2[nH]c2ccc(O)cc12	-73.0*	?	17.8µM*	50.1µM*	17.8µM*	79.4µM*	53.6*	-11.3%
CC(=O)N1CCN(C(=O)c2cccc(S(=O)(=O)N3c4ccccc4CC3C)c2)CC1 (stereo unspecified)	4.7	?	-10.3%	-6.2%	·	-17.4%	·	·
O=C(Cc1ccc(S(=O)(=O)N2CCOCC2)s1)NC1CCCCC1	-50.9*	44.7µM*	20µM*	-29.2%	·	?	?	-8.6%
COCCCN(C(=O)c1cc(-c2ccco2)nc2ccccc12)c1c(N)n(Cc2ccccc2)c(=O)[nH]c1=O	-67.7*	39.8µM*	25.1µM*	-28.1%	·	?	?	-11.3%
OC(c1ccccc1)c1nc(-c2cc(F)cc(F)c2)cs1 (stereo unspecified)	3.8	·	·	-1.8%	·	·	·	·
CCOC(=O)/C(C#N)=C/C=C1\C=Cc2ccccc2N1CC	-3.2	49.6%	-7.6%	58.6%	25.1%	5.2%	·	·
O=C(c1ccccc1)c1ccc2nc(-c3ccco3)c(-c3ccco3)nc2c1	-99.6*	3.98µM*	12.6µM*	15.8µM*	8.91µM*	25.1µM*	?	-2.7%	Pol kappa inh-2=?;WRN helicase inh-2=15.2µM*;TO displacement=24.1µM*;BLM helicase inh=8.57µM*
Cc1c(C(=O)N2CCCC2)oc2ccc(Br)cc12	-60.6*	?	50.1µM*	-4.0%[11.6 µM]	?	-41.2%	?	-5.0%
CCN(CC)S(=O)(=O)c1ccc2c(c1)nc(CN(C)C(=O)Nc1ccc(F)cc1)n2C	·	9.5%	-8.4%	·	-10.9%	-10.9%[60.1 µM]	·	·
Cc1ccc([N+](=O)[O-])cc1S(=O)(=O)Nc1ccc(C(=O)N2CCN(C(=O)c3ccco3)CC2)cc1	-52.7*	?	22.4µM*	-4.9%[11.6 µM]	·	?	?	0.0%
COc1cc(Cl)c(C)cc1NC(=O)CSc1sc2c(O)cc(=O)[nH]c2c1C#N	-72.7*	?	28.2µM*	-16.4%[11.6 µM]	?	-33.8%	60.1*	-5.9%	Pol kappa inh-2=18.9*
CC(C)(C)OC(=O)N1CCC(c2c(C(=O)N3CCN(c4ccccc4F)CC3)cnn2C(C)(C)C)CC1	·	24.7%	-7.5%	·	1.7%	-14.6%	·	·
O=C(OCc1ccco1)c1ccc(S(=O)(=O)N2CCCCC2)cc1	-52.2*	?	10µM*	?	?	79.4µM*	?	-1.5%
CCCc1cc(=O)[nH]c(SCC(=O)Nc2sc3c(c2C#N)CCC(C)C3)n1 (stereo unspecified)	-54.4*	50.1µM*	25.1µM*	-32.2%	17.8µM*	79.4µM*	?	0.8%
Cc1ccc(/C=N/c2sc3c(c2C#N)CCC3)o1	-20.9	?	?	-21.2%	8.2%	-6.9%	·	·
CC(Nc1cccc2ccccc12)C(=O)N/N=C/c1ccc([N+](=O)[O-])cc1 (stereo unspecified)	2.1	171.4%	-26.1%	-7.8%	1.2%	-17.4%	·	·
Cc1cc(NC(=O)c2cc(S(=O)(=O)N3CCCCC3)ccc2C)no1	-53.6*	?	22.4µM*	-25.0%	·	?	?	-7.6%

From PubChem BioAssay
